For 30 compounds, outcome and Potency results are on record in PubChem BioAssay (Tox21).

A number with no mark means an inactive call. Records with an inconclusive call do not appear. The source made the active and inactive calls. Unless noted, the call rests on the fitted dose curve; in most records, active means well fitted curve in the direction sought with a large enough effect in the repeat runs; inconclusive means weak or mixed curves; inactive means no such curve, though single readings can be large; an effect the other way counts as inactive or inconclusive.

Test [1] is described as follows: qHTS assay to identify small molecule antagonists of the glucocorticoid receptor (GR) signaling pathway - cell viability counter screen (AID 720693; further: nearly all actives have a fitted effect of over 55% in size). (In qHTS, concentration-response curves come from the screen itself.)
Test [2] in a line: qHTS assay for identifying genotoxic compounds that show differential cytotoxicity against isogenic chicken DT40 cell lines with known DNA damage response pathways - wild type cell line (AID 743012). Further: nearly all actives have a fitted effect of over 60% in size. Further: potency means the concentration at half of the fitted maximal effect. In a few lines: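 CellTiter-Glo luminescence readout of viability in wild type DT40 cells after 40 h compound exposure at 37 C/5% CO2; 300 cells/well; reagent incubated 30 min at room temperature before reading.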

Test [3] in a line: qHTS assay for identifying genotoxic compounds that show differential cytotoxicity against isogenic chicken DT40 cell lines with known DNA damage response pathways - Rev3 mutant cell line (AID 743014). Further: nearly all actives have a fitted effect of over 55% in size. Further: potency means the concentration at half of the fitted maximal effect.
Test [4] can be described thus: qHTS assay for identifying genotoxic compounds that show differential cytotoxicity against isogenic chicken DT40 cell lines with known DNA damage response pathways - Rad54/Ku70 mutant cell line (AID 743015). Further: nearly all actives have a fitted effect of over 60% in size. Further: potency means the concentration at half of the fitted maximal effect.
Test [5] can be described thus: qHTS assay to identify small molecule antagonists of the androgen receptor (AR) signaling pathway - cell viability counter screen (AID 743033; further: nearly all actives have a fitted effect of over 45% in size).
Test [6] in a line: qHTS assay to identify small molecule antagonists of the androgen receptor (AR) signaling pathway using the MDA cell line - cell viability counter screen (AID 743041; further: nearly all actives have a fitted effect of over 45% in size). The gist of the method:
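Viability read by CellTiter-Fluor fluorescence in the same wells as the antagonist screen, added after 15.5 h of a 16 h, 37C exposure. Human breast carcinoma MDA-kb2 AR-luc cells, compounds co-dosed with agonist R1881.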

Test [7] in a line: qHTS assay to identify small molecule antagonists of the thyroid receptor (TR) signaling pathway - cell viability counter screen (AID 743064). Further: nearly all actives have a fitted effect of over 50% in size. In a few lines:
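Viability of T3-stimulated (1 nM final) GH3.TRE-Luc cells is measured by CellTiter-Fluor fluorescence after 23.5 h compound exposure at 37 °C plus 30 min reagent incubation.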

For test [8], the target named is Androgen receptor (Homo sapiens) (UniProt P10275). The test can be described thus: qHTS assay to identify small molecule antagonists of the androgen receptor (AR) signaling pathway (AID 743035; active means well fitted inhibition curve with a large enough effect in the signal ratio in the repeat runs, not every such curve was filed as active; the % refers to the signal ratio). In a few lines: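 AR-bla HEK293 reporter cells; 4 h settle at 37C/5% CO2; compound + R1881 agonist, 16 h at 37C; LiveBLAzer B/G FRET substrate 2 h RT; fluorescence intensity read. qHTS format.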

The target is the same in test [9]. The test is described as follows: qHTS assay to identify small molecule agonists of the androgen receptor (AR) signaling pathway (AID 743036; active means well fitted activation curve with a large enough effect in the signal ratio in the repeat runs, with a control signal flat, not every such curve was filed as active; the % refers to the signal ratio). The gist of the method: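 Screening used 2,000 AR-bla HEK293 cells per well, treated 16 h at 37C with test compounds in DMSO alongside positive and DMSO-only controls; beta-lactamase activity was then read by LiveBLAzer B/G FRET fluorescence after 2 h at room temperature.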

Test [10] shares this target. The test can be described thus: qHTS assay to identify small molecule agonists of the androgen receptor (AR) signaling pathway using the MDA cell line (AID 743040; further: nearly all actives have a fitted effect of over 20% in size). In a few lines: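 Luciferase agonist assay: 16 h compound exposure at 37C without CO2 in MDA-kb2 AR-luc cells, whose MMTV promoter responds to both AR and GR. Luminescence measured after 30 min room-temperature incubation with ONE-Glo.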

Androgen receptor (Homo sapiens), sequence (P10275 whole entry, looked up): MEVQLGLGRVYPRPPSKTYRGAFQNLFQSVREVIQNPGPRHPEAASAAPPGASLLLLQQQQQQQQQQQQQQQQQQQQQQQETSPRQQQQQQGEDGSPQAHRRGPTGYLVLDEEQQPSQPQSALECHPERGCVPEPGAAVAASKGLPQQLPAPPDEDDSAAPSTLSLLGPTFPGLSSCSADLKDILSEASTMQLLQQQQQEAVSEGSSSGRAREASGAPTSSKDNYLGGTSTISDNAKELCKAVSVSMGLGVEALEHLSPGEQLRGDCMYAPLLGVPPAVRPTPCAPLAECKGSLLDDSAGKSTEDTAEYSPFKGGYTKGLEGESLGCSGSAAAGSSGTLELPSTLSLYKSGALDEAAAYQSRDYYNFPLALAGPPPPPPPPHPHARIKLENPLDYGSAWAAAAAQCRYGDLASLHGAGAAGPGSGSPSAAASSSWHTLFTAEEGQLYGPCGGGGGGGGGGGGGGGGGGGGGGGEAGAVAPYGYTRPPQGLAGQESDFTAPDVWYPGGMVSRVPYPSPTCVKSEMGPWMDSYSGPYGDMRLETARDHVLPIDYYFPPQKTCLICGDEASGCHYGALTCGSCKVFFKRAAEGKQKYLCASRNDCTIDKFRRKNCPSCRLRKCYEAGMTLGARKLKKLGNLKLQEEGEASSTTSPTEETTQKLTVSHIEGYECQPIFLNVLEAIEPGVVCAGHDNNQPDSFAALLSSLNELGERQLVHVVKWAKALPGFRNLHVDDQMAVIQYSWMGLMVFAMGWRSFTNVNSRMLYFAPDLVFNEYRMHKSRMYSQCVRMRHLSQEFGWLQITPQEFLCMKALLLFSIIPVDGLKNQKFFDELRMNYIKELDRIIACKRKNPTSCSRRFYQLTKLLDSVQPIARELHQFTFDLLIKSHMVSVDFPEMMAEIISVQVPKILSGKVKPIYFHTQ

In the case of `Cc1ccccc1C#N`, the result in test [1], in test [5] and in [6] was inactive. Also, the Potency entry in [2], in test [3], in [4] and in [7] was “inactive” in each case.
On to `C[C@@H]1CC[C@@]2(OC1)O[C@H]1C[C@H]3[C@@H]4CC[C@H]5C[C@@H](O)CC[C@]5(C)[C@H]4CC(=O)[C@]3(C)[C@H]1[C@@H]2C`, for which the compound was classed as inactive in test [1], in test [5] and in [6]. Besides, the Potency entry in test [2], in test [3], in test [4] and in test [7] was “inactive” each time.
For the compound `Cc1cc(O)c(Cl)cc1C`, the result in test [1], in test [5] and in test [6] was inactive. The Potency entry in test [2], in test [3], in test [4] and in test [7] was “inactive” each time.
Take `O=CN1CCCCC1`: the compound was classed as inactive in test [1], in test [5] and in test [6]. Moreover, the Potency result in test [2], in test [3], in test [4] and in test [7] was “inactive” each time.
As to `COC(=O)c1c(C)cc(O)c(C)c1O`, the outcome in test [1], in [5] and in test [6] was inactive. In addition, the Potency in test [2] was 61.1 µM (active); in test [3] it was 54.5 µM (active); in test [4], 61.1 µM (active). Also, the Potency entry in test [7] is “inactive”.
Regarding `CN(C)CCC[C@@]1(c2ccc(F)cc2)OCc2cc(C#N)ccc21`, the outcome in test [1], in test [5] and in test [6] was inactive. The Potency result in test [2], in test [3], in test [4] and in test [7] was “inactive” each time.
For `CCC(C)SSC(C)CC` (stereo not given), the outcome in [1], in test [5] and in test [6] was inactive. Also, the Potency result in [2], in test [3], in test [4] and in test [7] was “inactive” in each case.
Turning to `CCCCC(CC)COC(=O)CC#N` (stereo not given), the call in test [1], in [5] and in [6] was inactive. Also, the Potency entry in [2], in [3], in test [4] and in test [7] was “inactive” each time.
Consider `N=C(N)N1CCc2ccccc2C1`, for which the outcome in test [1], in test [5] and in [6] was inactive. The Potency result in [2], in test [3], in test [4] and in [7] was “inactive” each time.
`C=CCOC(=O)CCCCCCCC`: the compound was classed as inactive in test [1], in test [5] and in [6]. In addition, the Potency entry in test [2], in test [3], in [4] and in test [7] was “inactive” each time.
With `O=C(CCBr)N1CCN(C(=O)CCBr)CC1`, the outcome in test [1], in test [5] and in test [6] was inactive. Besides, the Potency result in [2], in [3], in test [4] and in test [7] was “inactive” in each case.
As for `CC(=O)Nc1ccc(S(=O)(=O)Nc2cc(C)on2)cc1`, the compound was classed as inactive in [1], in test [5] and in [6]. Besides, the Potency entry in [2], in [3], in test [4] and in test [7] was “inactive” each time.
In the case of `Cc1ccc(O)c(C(=O)c2ccccc2)c1`, the compound was classed as inactive in test [1], in test [8], in test [9], in test [10] and in test [6]. Besides, the Potency result in [2], in [3] and in test [4] was “inactive” each time.
On to `CCCCOCCCC`, for which the compound was called inactive in test [1], in test [5] and in test [6]. Moreover, the Potency entry in test [2], in test [3], in test [4] and in test [7] was “inactive” each time.
For `C=CCCCCCCCCCCCCCC`, the compound was classed as inactive in test [1], in test [5] and in [6]. The Potency result in test [2], in test [3], in [4] and in test [7] was “inactive” each time.
`N=C(N)N`: the compound was called inactive in test [1], in [5] and in [6]. Besides, the Potency result in test [2], in test [3], in test [4] and in test [7] was “inactive” in each case.
`CNCCc1ccccn1`: the result in test [1], in [5] and in [6] was inactive. Besides, the Potency result in [2], in test [3], in test [4] and in test [7] was “inactive” each time.
As to `COc1ccc(Cl)cc1C`, the compound was classed as inactive in test [1], in [5] and in test [6]. Also, the Potency result in test [2], in test [3], in test [4] and in [7] was “inactive” each time.
In the case of `C[C@@H]1NC(=O)[C@@H](N)CNC(=O)[C@H](C2CCNC(N)=N2)NC(=O)/C(=C/NC(N)=O)NC(=O)[C@H](CNC(=O)C[C@@H](N)CCCN)NC1=O` (stereo not given in full), the call in test [1], in test [5] and in test [6] was inactive. Besides, the Potency result in [2], in [3], in test [4] and in test [7] was “inactive” in each case.
On to `COc1cc(NS(=O)(=O)c2ccc(N)cc2)ncn1`, for which the outcome in test [1] and in test [6] was inactive. Moreover, the Potency entry in test [2], in [3] and in [4] was “inactive” each time.
As for `Cc1nnc(C(=O)NC(C)(C)c2nc(C(=O)NCc3ccc(F)cc3)c(O)c(=O)n2C)o1`, the outcome in test [1], in test [5] and in [6] was inactive. The Potency result in test [2], in test [3], in test [4] and in test [7] was “inactive” throughout.
As for `CCCCC(CC)CCC(CC(C)C)OS(=O)(=O)O` (stereo not given), the compound was classed as inactive in test [1], in [5] and in test [6]. Besides, the Potency result in test [2], in test [3], in test [4] and in test [7] was “inactive” throughout.
For the compound `CC(C)(C)C(=O)CCc1ccc(Cl)cc1`, the compound was classed as inactive in [1], in [5] and in test [6]. For the same compound, the Potency result in test [2], in test [3], in [4] and in test [7] was “inactive” throughout.
For `Cc1cc(C)c(N)c(Cl)c1`, the outcome in test [1], in [5] and in [6] was inactive. In addition, the Potency entry in test [2], in [3], in test [4] and in [7] was “inactive” throughout.
On to `CCc1ncc(C)[nH]1`, for which the outcome in test [1], in test [8], in test [9], in test [10] and in test [6] was inactive. Moreover, the Potency result in test [2], in test [3], in [4] and in test [7] was “inactive” each time.
As for `C[C@H]1COc2c(C3(N)CC3)c(F)cc3c(=O)c(C(=O)O)cn1c23`, the outcome in test [1] and in [6] was inactive. Further, the Potency result in test [2], in test [3], in [4] and in test [7] was “inactive” throughout.
Turning to `CC(C)(C)C(=O)CC(=O)C(C)(C)C`, the compound was called inactive in test [1], in [5] and in test [6]. For the same compound, the Potency entry in [2], in test [3], in [4] and in [7] was “inactive” each time.
In the case of `C=CC(=O)OCC[N+](C)(C)C`, the result in test [1], in test [5] and in [6] was inactive. For the same compound, the Potency result in test [2], in test [3], in test [4] and in test [7] was “inactive” throughout.
As for `CCN1CCN(C(=O)N[C@@H](C(=O)N[C@@H]2C(=O)N3C(C(=O)O)=C(CSc4nnnn4C)CS[C@H]23)c2ccc(O)cc2)C(=O)C1=O`, the compound was classed as inactive in test [1], in test [5] and in test [6]. For the same compound, the Potency result in test [2], in test [3], in test [4] and in test [7] was “inactive” throughout.
Regarding `NC[C@H]1O[C@H](O[C@H]2[C@H](O)[C@@H](O[C@H]3O[C@H](CO)[C@@H](O)[C@H](N)[C@H]3O)[C@H](N)C[C@@H]2N)[C@H](N)[C@@H](O)[C@@H]1O`, the compound was called inactive in [1], in test [5] and in test [6]. The Potency entry in test [2], in test [3], in [4] and in test [7] was “inactive” each time.
